Assay results as given in PubChem BioAssay AID1159580 (chemical genetic matrix, 2015).
Screen size: about 5,500 compounds; about 2,000 (36%) were called active. About 18% were inconclusive and are not listed. Cut-off read from the data, not from the text of the source: active = normalized growth mostly below about 0.91 (no sharp cut-off); inconclusive = no clear call, values can overlap the other calls; inactive = mostly above about 0.92. Some of the results follow.

Experiment: chemical genetic growth profiling, strain panel (AID 1159580);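 note: tested at 20 µM; growth read once vehicle control cultures reached saturation at 30 °C; 1 = growth at the plate median or of vehicle wells; lower values mean less growth of the strain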
Conditions: S. cerevisiae deletion strains, growth OD

Measured: normalized growth

COC(=O)C1=C(C)NC(C)=C(C(=O)OCC(C)C)C1c1ccccc1[N+](=O)[O-] (centres undefined)
active: locus YAL021C, strain ccr4, active compounds read low 0.0808 | locus YAL026C, strain drs2, active compounds read low 0.216 | locus YAL030W, strain snc1, active compounds read low 0.239 | locus YBL061C, strain skt5, active compounds read low 0.19 | locus YBR009C, strain hhf1, active compounds read low 0.224 | locus YBR023C, strain chs3, active compounds read low 0.176 | locus YBR231C, strain swc5, active compounds read low 0.212 | locus YBR279W, strain paf1, active compounds read low 0.451 | locus YCL011C, strain gbp2, active compounds read low 0.257 | locus YCL016C, strain dcc1, active compounds read low 0.462 | locus YCL069W, strain vba3, active compounds read low 0.413 | locus YCR088W, strain abp1, active compounds read low 0.39 | locus YDL005C, strain med2, active compounds read low 0.193 | locus YDR001C, strain nth1, active compounds read low 0.468 | locus YDR069C, strain doa4, active compounds read low 0.0857 | locus YDR297W, strain sur2, active compounds read low 0.167 | locus YDR334W, strain swr1, active compounds read low 0.24 | locus YDR335W, strain msn5, active compounds read low 0.814 | locus YDR392W, strain spt3, active compounds read low 0.122 | locus YEL003W, strain gim4, active compounds read low 0.463 | locus YEL037C, strain rad23, active compounds read low 0.296 | locus YEL061C, strain CIN8 (second series), active compounds read low 0.33 | locus YER015W, strain faa2, active compounds read low 0.177 | locus YER016W, strain bim1, active compounds read low 0.52 | locus YER155C, strain BEM2 (second series), active compounds read low 0.259 | locus YFR010W, strain ubp6, active compounds read low 0.382 | locus YGL167C, strain pmr1, active compounds read low 0.214 | locus YGL173C, strain kem1, active compounds read low 0.098 | locus YGL227W, strain vid30, active compounds read low 0.769 | locus YGL240W, strain doc1, active compounds read low 0.259 | locus YGL253W, strain hxk2, active compounds read low 0.303 | locus YHR013C, strain ard1, active compounds read low 0.209 | locus YHR027C, strain rpn1, active compounds read low 0.164 | locus YHR030C, strain SLT2, active compounds read low 0.472 | locus YHR079C, strain IRE1, active compounds read low 0.385 | locus YHR142W, strain chs7, active compounds read low 0.209 | locus YJL092W, strain hpr5, active compounds read low 0.422 | locus YJL095W, strain BCK1 (second series), active compounds read low 0.112 | locus YJL095W, strain BCK1, active compounds read low 0.35 | locus YJL115W, strain asf1, active compounds read low 0.424 | locus YJL129C, strain trk1, active compounds read low 0.852 | locus YJL154C, strain vps35, active compounds read low 0.344 | locus YJL164C, strain tpk1, active compounds read low 0.16 | locus YJL166W, strain qcr8, active compounds read low 0.177 | locus YJL187C, strain SWE1, active compounds read low 0.206 | locus YJR066W, strain TOR1, active compounds read low 0.57 | locus YKL160W, strain elf1, active compounds read low 0.486 | locus YKR026C, strain gcn3, active compounds read low 0.559 | locus YKR091W, strain srl3, active compounds read low 0.589 | locus YLL001W, strain dnm1, active compounds read low 0.42 | locus YLL026W, active compounds read low 0.333 | locus YLL041C, strain sdh2, active compounds read low 0.279 | locus YLR027C, strain aat2, active compounds read low 0.22 | locus YLR113W, strain HOG1, active compounds read low 0.308 | locus YLR221C, strain rsa3, active compounds read low 0.342 | locus YLR258W, strain gsy2, active compounds read low 0.209 | locus YLR262C, strain YPT6 (second series), active compounds read low 0.114 | locus YLR320W, strain mms22, active compounds read low 0.159 | locus YLR342W, strain FKS1, active compounds read low 0.163 | locus YLR357W, strain rsc2, active compounds read low 0.452 | locus YLR370C, strain arc18, active compounds read low 0.273 | locus YLR384C, strain iki3, active compounds read low 0.75 | locus YMR058W, strain fet3, active compounds read low 0.0888 | locus YMR125W, strain sto1, active compounds read low 0.462 | locus YMR129W, active compounds read low 0.633 | locus YMR205C, strain PFK2, active compounds read low 0.179 | locus YMR231W, strain pep5, active compounds read low 0.141 | locus YNL071W, strain lat1, active compounds read low 0.194 | locus YNL183C, strain NPR1, active compounds read low 0.561 | locus YNL209W, strain ssb2, active compounds read low 0.111 | locus YNL248C, strain rpa49, active compounds read low 0.488 | locus YNL322C, strain KRE1 (second series), active compounds read low 0.403 | locus YNR049C, strain mso1, active compounds read low 0.551 | locus YOR070C, strain gyp1, active compounds read low 0.492 | locus YOR083W, strain WHI5, active compounds read low 0.43 | locus YOR106W, strain vam3, active compounds read low 0.135 | locus YOR231W, strain MKK1, active compounds read low 0.513 | locus YOR265W, strain rbl2, active compounds read low 0.204 | locus YOR270C, strain vph1, active compounds read low 0.153 | locus YPL051W, strain arl3, active compounds read low 0.129 | locus YPL106C, strain sse1, active compounds read low 0.299 | locus YPL240C, strain hsp82, active compounds read low 0.242 | locus YPL256C, strain CLN2, active compounds read low 0.415
inactive: locus YBR171W, strain sec66, active compounds read low 0.898 | locus YDL040C, strain nat1, active compounds read low 0.953 | locus YDR137W, strain rgp1, active compounds read low 0.866 | locus YDR159W, strain sac3, active compounds read low 0.958 | locus YDR195W, strain ref2 1.06 | locus YER111C, strain swi4, active compounds read low 0.945 | locus YML120C, strain ndi1, active compounds read low 0.978 | locus YOR001W, strain rrp6, active compounds read low 0.952 | locus YOR080W, strain dia2, active compounds read low 0.958 | locus YOR290C, strain snf2, active compounds read low 0.912 | locus YPL078C, strain atp4, active compounds read low 0.94

COC(=O)C1=C(C)NC(C)=C([N+](=O)[O-])C1c1ccccc1C(F)(F)F (centres undefined)
inactive: locus YAL040C, strain CLN3, active compounds read low 0.982 | locus YCL061C, strain MRC1 (second series), active compounds read low 1 | locus YER002W, strain NOP16, active compounds read low 0.991 | locus YGR078C, strain PAC10, active compounds read low 0.94 | locus YNL175C, strain NOP13, active compounds read low 0.976 | locus YNL197C, strain WHI3, active compounds read low 1.04 | locus YNL224C, strain SQS1, active compounds read low 0.987 | locus YNL322C, strain KRE1, active compounds read low 1.01 | locus YOR083W, strain WHI5 (second series), active compounds read low 1 | locus YPL055C, strain LGE1, active compounds read low 1.01
